The target of assay [1] is 6-phosphogluconate dehydrogenase, decarboxylating (Homo sapiens) (UniProt P52209). The assay can be described thus: 6PGD enzyme inhibitors, primary screen, biochemical, human, recombinant enzyme, NADPH absorbance (AID 1159550;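 active means at least 20% inhibition of 6-phosphogluconate dehydrogenase activity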). Conditions: recombinant 6PGD, NADPH absorbance 341 nm; at 10 µM; stronger effect = higher value.
A short description of assay [2]: differential killing of epithelial or mesenchymal cells, primary screen, imaging, PC-3E GFP, TEM4-18 mCherry, co-culture (AID 1345086).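 On all read-outs here: cells exposed to compound for 72 h before imaging.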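 On red/green cell ratio (normalised): normalised mesenchymal count divided by normalised epithelial count so high means epithelial killing.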 Conditions: imaging cell counts, at 1 µM; for red/green cell ratio (normalised): actives lie on both sides, counts scaled to control wells, 1 = unselective.
The target of assay [3] is Mitogen-activated protein kinase 7 (Homo sapiens) (UniProt Q13164). Put plainly: ERK5 transactivation activators in reporter cells, primary screen, cell-based, HTS (AID 1508626;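 active means luciferase signal above three times the same-plate solvent-only control wells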;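 further: luciferase driven by Gal4-ERK5 fusion binding five Gal4 sites before minimal TATA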). Conditions: HeLa Gal4-ERK5 transactivation, 18 h, at 5 µM, stronger effect = higher value.
The mark [4] stands for this setting: measured here: epithelial PC-3E GFP cell survival.
[5] abbreviates: measured here: mesenchymal TEM4-18 mCherry cell survival.

SMILES strings stand for the structures. Several values for one entry are separate records, joined by “and”; a condition that tells them apart may be missing. Equal values may be shown once. Activity calls are given as the source filed them.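 How the source made its calls, unless noted: active means compounds killing one labelled cell type while sparing the other, by normalised counts and ratio limits, not self-fluorescent; inactive means the rest.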 Peptide text beside a SMILES is read from it.

6-phosphogluconate dehydrogenase, decarboxylating (Homo sapiens), sequence (P52209 whole entry, looked up): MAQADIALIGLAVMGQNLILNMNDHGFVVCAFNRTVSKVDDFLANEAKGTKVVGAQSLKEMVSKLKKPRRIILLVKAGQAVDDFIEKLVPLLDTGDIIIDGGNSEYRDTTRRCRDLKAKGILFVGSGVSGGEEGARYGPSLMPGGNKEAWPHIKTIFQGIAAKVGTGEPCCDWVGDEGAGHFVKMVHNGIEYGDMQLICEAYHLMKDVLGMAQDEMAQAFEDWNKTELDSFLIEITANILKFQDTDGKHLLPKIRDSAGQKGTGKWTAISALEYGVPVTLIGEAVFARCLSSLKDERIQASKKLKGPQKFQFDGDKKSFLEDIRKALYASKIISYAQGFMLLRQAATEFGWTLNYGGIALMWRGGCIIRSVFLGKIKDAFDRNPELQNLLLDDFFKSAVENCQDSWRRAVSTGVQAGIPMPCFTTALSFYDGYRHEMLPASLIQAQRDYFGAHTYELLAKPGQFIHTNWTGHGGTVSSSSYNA
Mitogen-activated protein kinase 7 (Homo sapiens), sequence (Q13164 whole entry, looked up, the tested form may be a part): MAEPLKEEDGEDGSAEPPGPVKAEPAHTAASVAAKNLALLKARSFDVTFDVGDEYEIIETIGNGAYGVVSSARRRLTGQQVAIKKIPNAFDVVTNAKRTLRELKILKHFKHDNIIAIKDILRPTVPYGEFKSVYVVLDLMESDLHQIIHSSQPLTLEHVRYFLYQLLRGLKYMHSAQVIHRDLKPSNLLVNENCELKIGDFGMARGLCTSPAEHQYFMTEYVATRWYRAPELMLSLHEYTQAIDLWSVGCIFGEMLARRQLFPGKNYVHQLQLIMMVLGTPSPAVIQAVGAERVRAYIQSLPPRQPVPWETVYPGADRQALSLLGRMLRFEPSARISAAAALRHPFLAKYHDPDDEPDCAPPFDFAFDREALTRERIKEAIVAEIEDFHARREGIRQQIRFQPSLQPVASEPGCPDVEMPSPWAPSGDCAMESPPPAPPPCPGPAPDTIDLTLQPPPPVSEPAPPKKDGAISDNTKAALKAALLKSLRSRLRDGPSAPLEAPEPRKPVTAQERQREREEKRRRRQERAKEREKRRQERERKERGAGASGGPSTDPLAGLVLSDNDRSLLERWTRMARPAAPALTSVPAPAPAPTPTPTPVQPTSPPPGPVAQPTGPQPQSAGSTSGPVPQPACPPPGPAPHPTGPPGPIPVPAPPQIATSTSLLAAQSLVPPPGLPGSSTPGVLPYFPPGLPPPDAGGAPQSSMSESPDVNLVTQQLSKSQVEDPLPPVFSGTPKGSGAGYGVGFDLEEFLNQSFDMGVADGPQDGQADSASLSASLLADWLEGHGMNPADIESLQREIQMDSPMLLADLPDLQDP

Take `COc1ccc(-c2c(O)c3c(OC)c4c(cc3oc2=O)OC(C)(C)C=C4)cc1`: in assay [1], the inhibition is 11.4% (inactive). The red/green cell ratio (normalised) in assay [2] is 0.9 (inactive). The normalised cell number in assay [2] (setting [4]) was found to be 1.02; in assay [2] (setting [5]), 0.92. Also, in assay [3], the luciferase signal was 88 AU (inactive).

For the compound `Cn1c(=O)[nH]c(=O)c2[nH]cnc21`, the inhibition in assay [1] was 5.61% (inactive). Also, the red/green cell ratio (normalised) in assay [2] was 0.93 (inactive). The figures for the normalised cell number in assay [2] (setting [4]) and in assay [2] (setting [5]) were 1.22 and 1.13, respectively. Besides, in assay [3], the luciferase signal was 52 AU (inactive).

Consider `CCOc1ccc(C(=O)c2ccc(O)c(O)c2O)cc1`, for which the inhibition in assay [1] was -12.8% (inactive). Also, the red/green cell ratio (normalised) in assay [2] was 0.88 (inactive). The results for the normalised cell number in assay [2] (setting [4]) and in assay [2] (setting [5]) were 0.99 and 0.87, respectively. Moreover, the luciferase signal in assay [3] is 104 AU (inactive).

With `CC1(C)C=Cc2cc3ccc(=O)oc3cc2O1`, in assay [1], the inhibition is 5.11% (inactive). Further, in assay [2], the red/green cell ratio (normalised) is 0.99 (inactive). The normalised cell number in assay [2] (setting [4]) was found to be 1.07; in assay [2] (setting [5]), 1.05. In addition, in assay [3], the luciferase signal was 56 AU (inactive).

For `COc1ccc(C(=O)O)c(O)c1OC`, the inhibition in assay [1] is 17.2% (inactive). In assay [2], the red/green cell ratio (normalised) was 1.11 (inactive). Also, the normalised cell number in assay [2] (setting [4]) is 1.01; in assay [2] (setting [5]) it was 1.12. For the same compound, the luciferase signal in assay [3] is 56 AU (inactive).

On to `COc1ccc2c(C)cc(=O)oc2c1`, for which the inhibition in assay [1] was 13.6% (inactive). Besides, in assay [2], the red/green cell ratio (normalised) is 1.03 (inactive). For the same compound, the normalised cell number in assay [2] (setting [4]) came to 1.13; in assay [2] (setting [5]), 1.16. The luciferase signal in assay [3] was 60 AU (inactive).

With `O=C1c2ccccc2C(=O)c2c(O)c(O)cc(O)c21`, the inhibition in assay [1] was 17.9% (inactive). For the same compound, the red/green cell ratio (normalised) in assay [2] was 1.09 (inactive). Further, the figures for the normalised cell number in assay [2] (setting [4]) and in assay [2] (setting [5]) were 0.94 and 1.02, respectively. The luciferase signal in assay [3] is 100 AU (inactive).

Consider `COc1c(-c2coc3cc4c(cc3c2=O)CC(OC(C)=O)C(C)(C)O4)ccc2c1C=CC(C)(C)O2` (stereo not given), for which the inhibition in assay [1] was 13.9% (inactive). For the same compound, the red/green cell ratio (normalised) in assay [2] is 0.78 (inactive). For the same compound, the normalised cell number is 1.02 in assay [2] (setting [4]) and 0.8 in assay [2] (setting [5]). Moreover, the luciferase signal in assay [3] is 56 AU (inactive).

For the compound `Cc1cc(O)cc(O)c1C(=O)O`, the inhibition in assay [1] is -6.2% (inactive). In assay [2], the red/green cell ratio (normalised) is 0.81 (inactive). Moreover, the normalised cell number in assay [2] (setting [4]) worked out at 1.09; in assay [2] (setting [5]), 0.88. For the same compound, in assay [3], the luciferase signal is 124 AU (inactive).

Take `CC(C)C[C@H](N)C(=O)N[C@@H](C)C(=O)O` (H-Leu-Ala-OH): in assay [1], the inhibition is 3.68% (inactive). The red/green cell ratio (normalised) in assay [2] is 0.74 (inactive). Besides, the values for the normalised cell number in assay [2] (setting [4]) and in assay [2] (setting [5]) were 1.26 and 0.93, respectively. The luciferase signal in assay [3] was 16 AU (inactive).

On to `CCOc1ccc(C(=O)c2ccc(OC)c(O)c2O)cc1`, for which, in assay [1], the inhibition is -3.36% (inactive). The red/green cell ratio (normalised) in assay [2] was 0.9 (inactive). The normalised cell number came to 0.9 in assay [2] (setting [4]) and 0.81 in assay [2] (setting [5]). Besides, in assay [3], the luciferase signal is 68 AU (inactive).

In the case of `COc1cc(-c2coc3cc(O[C@@H]4O[C@H](CO)[C@@H](O)[C@H](O)[C@H]4O)c(OC)c(O)c3c2=O)cc(O)c1OC`, the inhibition in assay [1] is -0.763% (inactive). For the same compound, in assay [2], the red/green cell ratio (normalised) is 0.96 (inactive). The normalised cell number in assay [2] (setting [4]) is 0.99; in assay [2] (setting [5]) it was 0.95. The luciferase signal in assay [3] is 68 AU (inactive).

Consider `COc1cc(O)c(C)c(O)c1`, for which the inhibition in assay [1] was 5.9% (inactive). Further, the red/green cell ratio (normalised) in assay [2] is 0.94 (inactive). The values for the normalised cell number in assay [2] (setting [4]) and in assay [2] (setting [5]) were 1.19 and 1.12, respectively. Further, in assay [3], the luciferase signal was 48 AU (inactive).

As for `Nc1nc2ncc(=O)[nH]c2c(=O)[nH]1`, the inhibition in assay [1] is -1.84% (inactive). Besides, the red/green cell ratio (normalised) in assay [2] was 1.01 (inactive). The normalised cell number in assay [2] (setting [4]) came out at 1.17; in assay [2] (setting [5]), 1.18. Besides, the luciferase signal in assay [3] was 56 AU (inactive).

As for `COc1ccc(-c2coc3c(O)c(OC)ccc3c2=O)cc1`, the inhibition in assay [1] is 11.6% (inactive). For the same compound, in assay [2], the red/green cell ratio (normalised) was 0.97 (inactive). Besides, the normalised cell number in assay [2] (setting [4]) stood at 1.1; in assay [2] (setting [5]) it was 1.06. Also, the luciferase signal in assay [3] was 100 AU (inactive).

As for `O=C(O)CCCCCCCCCCCCC1C=CCC1` (stereo not given), in assay [1], the inhibition is -14% (inactive). In addition, the red/green cell ratio (normalised) in assay [2] was 1 (inactive). The normalised cell number in assay [2] (setting [4]) and in assay [2] (setting [5]) was 1.02 in each case. In assay [3], the luciferase signal is 20 AU (inactive).

As to `O=C(O)c1nc2cc(Cl)c(Cl)cc2[nH]c1=O`, the inhibition in assay [1] is -11.6% (inactive). Moreover, the red/green cell ratio (normalised) in assay [2] is 0.95 (inactive). For the same compound, the figures for the normalised cell number in assay [2] (setting [4]) and in assay [2] (setting [5]) were 1.19 and 1.12, respectively. The luciferase signal in assay [3] is 36 AU (inactive).

With `CC(=O)Oc1ccc(O)cc1`, the inhibition in assay [1] was 4.32% (inactive). In assay [2], the red/green cell ratio (normalised) is 1.07 (inactive) and 1.15 (inactive). In addition, the normalised cell number in assay [2] (setting [4]) is 1.01 and 1.05; in assay [2] (setting [5]) it was 1.08 and 1.21. Moreover, the luciferase signal in assay [3] is 88 AU (inactive).

As to `CCOC(=O)c1c(C)cc(O)cc1O`, the inhibition in assay [1] was 0.669% (inactive). The red/green cell ratio (normalised) in assay [2] was 0.99 (inactive). For the same compound, the normalised cell number in assay [2] (setting [4]) and in assay [2] (setting [5]) was 0.99 throughout. For the same compound, the luciferase signal in assay [3] was 72 AU (inactive).

For `CC(C)c1c(O)c(-c2cc3c(c(C(C)C)c2O)CCC2C(C)(C)CCC[C@]32C)cc2c1CCC1C(C)(C)CCC[C@]21C` (stereo not given in full), the inhibition in assay [1] was -2.25% (inactive). For the same compound, the red/green cell ratio (normalised) in assay [2] was 1 (inactive). Besides, the normalised cell number in assay [2] (setting [4]) and in assay [2] (setting [5]) was 1.03 in each case. Further, the luciferase signal in assay [3] is 40 AU (inactive).

With `COc1cc(OC)c2c(=O)c(-c3ccc4c(c3)OCO4)coc2c1`, the inhibition in assay [1] was 7.77% (inactive). The red/green cell ratio (normalised) in assay [2] was 1.06 (inactive). In addition, the normalised cell number in assay [2] (setting [4]) is 1.13; in assay [2] (setting [5]) it was 1.2. Also, in assay [3], the luciferase signal was 92 AU (inactive).

For `C=C(C)[C@H]1COc2cc3oc(=O)ccc3cc2O1`, in assay [1], the inhibition is 5.71% (inactive). The red/green cell ratio (normalised) in assay [2] is 0.95 (inactive). Further, the normalised cell number came to 1.17 in assay [2] (setting [4]) and 1.11 in assay [2] (setting [5]). Moreover, in assay [3], the luciferase signal was 44 AU (inactive).

With `COc1cc(C)c2c(c1C=O)Oc1c(c(C)c(O)c3c1C(O)OC3=O)OC2=O` (stereo not given), in assay [1], the inhibition is -0.395% (inactive). Further, the red/green cell ratio (normalised) in assay [2] is 0.74 (inactive). Besides, the figures for the normalised cell number in assay [2] (setting [4]) and in assay [2] (setting [5]) were 0.95 and 0.7, respectively. The luciferase signal in assay [3] is 44 AU (inactive).

For `Cc1cc(O)cc(=O)o1`, the inhibition in assay [1] is 18.1% (inactive). Further, in assay [2], the red/green cell ratio (normalised) was 0.97 (inactive). Moreover, the normalised cell number in assay [2] (setting [4]) came out at 1.03; in assay [2] (setting [5]), 1.01. Also, the luciferase signal in assay [3] was 52 AU (inactive).

Regarding `CC(C)=CC1C(C(=O)O)C1(C)C` (stereo not given), the inhibition in assay [1] is -0.837% (inactive). The red/green cell ratio (normalised) in assay [2] was 1.07 (inactive). The normalised cell number in assay [2] (setting [4]) worked out at 0.96; in assay [2] (setting [5]), 1.03. Besides, the luciferase signal in assay [3] was 44 AU (inactive).

In the case of `Cc1cc(O)c(C=O)c2c1C(=O)Oc1c(C)c(O)c3c(c1O2)C(O)OC3=O` (stereo not given), in assay [1], the inhibition was 7.31% (inactive). The red/green cell ratio (normalised) in assay [2] is 0.95 (inactive). The results for the normalised cell number in assay [2] (setting [4]) and in assay [2] (setting [5]) were 1.01 and 0.96, respectively. In addition, in assay [3], the luciferase signal is 136 AU (inactive).

`c1ccc2c(c1)CN1CCCC1=N2`: in assay [1], the inhibition is -1.15% (inactive). Moreover, the red/green cell ratio (normalised) in assay [2] was 1.13 (inactive). Also, the normalised cell number in assay [2] (setting [4]) is 0.94; in assay [2] (setting [5]), 1.06. Moreover, the luciferase signal in assay [3] was 52 AU (inactive).

A word on the inhibition: it is the drop in the measured response relative to a control, in per cent.
